The whole screen tested about 5,500 compounds, of which about 2,000 (36%) were called active. Roughly 18% stayed inconclusive and do not appear here. Rule as the data show it: active = normalized growth mostly below about 0.91 (no sharp cut-off); inconclusive = no clear call, values can overlap the other calls; inactive = mostly above about 0.92. The list shows a part of the results.
Experiment: chemical genetic growth profiling, strain panel (AID 1159580);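 also: tested at 20 µM; growth read once vehicle control cultures reached saturation at 30 °C; 1 = growth at the plate median or of vehicle wells; lower values mean less growth of the strain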
Conditions: S. cerevisiae deletion strains, growth OD
[1] = locus YAL021C, strain ccr4, stronger effect = lower value
[2] = locus YAL026C, strain drs2, stronger effect = lower value
[3] = locus YAL030W, strain snc1, stronger effect = lower value
[4] = locus YBL061C, strain skt5, stronger effect = lower value
[5] = locus YBR009C, strain hhf1, stronger effect = lower value
[6] = locus YBR023C, strain chs3, stronger effect = lower value
[7] = locus YBR171W, strain sec66, stronger effect = lower value
[8] = locus YBR231C, strain swc5, stronger effect = lower value
[9] = locus YBR279W, strain paf1, stronger effect = lower value
[10] = locus YCL011C, strain gbp2, stronger effect = lower value
[11] = locus YCL016C, strain dcc1, stronger effect = lower value
[12] = locus YCL061C, strain MRC1, stronger effect = lower value
[13] = locus YCL069W, strain vba3, stronger effect = lower value
[14] = locus YCR088W, strain abp1, stronger effect = lower value
[15] = locus YDL005C, strain med2, stronger effect = lower value
[16] = locus YDL040C, strain nat1, stronger effect = lower value
[17] = locus YDR001C, strain nth1, stronger effect = lower value
[18] = locus YDR069C, strain doa4, stronger effect = lower value
[19] = locus YDR137W, strain rgp1, stronger effect = lower value
[20] = locus YDR159W, strain sac3, stronger effect = lower value
[21] = locus YDR297W, strain sur2, stronger effect = lower value
[22] = locus YDR334W, strain swr1, stronger effect = lower value
[23] = locus YDR335W, strain msn5, stronger effect = lower value
[24] = locus YDR392W, strain spt3, stronger effect = lower value
[25] = locus YEL003W, strain gim4, stronger effect = lower value
[26] = locus YEL037C, strain rad23, stronger effect = lower value
[27] = locus YEL061C, strain CIN8 (second series), stronger effect = lower value
[28] = locus YER015W, strain faa2, stronger effect = lower value
[29] = locus YER016W, strain bim1, stronger effect = lower value
[30] = locus YER111C, strain swi4, stronger effect = lower value
[31] = locus YER155C, strain BEM2 (second series), stronger effect = lower value
[32] = locus YFR010W, strain ubp6, stronger effect = lower value
[33] = locus YGL167C, strain pmr1, stronger effect = lower value
[34] = locus YGL173C, strain kem1, stronger effect = lower value
[35] = locus YGL227W, strain vid30, stronger effect = lower value
[36] = locus YGL240W, strain doc1, stronger effect = lower value
[37] = locus YGL253W, strain hxk2, stronger effect = lower value
[38] = locus YHR013C, strain ard1, stronger effect = lower value
[39] = locus YHR027C, strain rpn1, stronger effect = lower value
[40] = locus YHR030C, strain SLT2, stronger effect = lower value
[41] = locus YHR079C, strain IRE1, stronger effect = lower value
[42] = locus YHR142W, strain chs7, stronger effect = lower value
[43] = locus YJL092W, strain hpr5, stronger effect = lower value
[44] = locus YJL095W, strain BCK1 (second series), stronger effect = lower value
[45] = locus YJL095W, strain BCK1, stronger effect = lower value
[46] = locus YJL115W, strain asf1, stronger effect = lower value
[47] = locus YJL129C, strain trk1, stronger effect = lower value
[48] = locus YJL154C, strain vps35, stronger effect = lower value
[49] = locus YJL164C, strain tpk1, stronger effect = lower value
[50] = locus YJL166W, strain qcr8, stronger effect = lower value
[51] = locus YJR066W, strain TOR1, stronger effect = lower value
[52] = locus YKL160W, strain elf1, stronger effect = lower value
[53] = locus YKR026C, strain gcn3, stronger effect = lower value
[54] = locus YKR091W, strain srl3, stronger effect = lower value
[55] = locus YLL001W, strain dnm1, stronger effect = lower value
[56] = locus YLL026W, stronger effect = lower value
[57] = locus YLL041C, strain sdh2, stronger effect = lower value
[58] = locus YLR027C, strain aat2, stronger effect = lower value
[59] = locus YLR113W, strain HOG1, stronger effect = lower value
[60] = locus YLR221C, strain rsa3, stronger effect = lower value
[61] = locus YLR258W, strain gsy2, stronger effect = lower value
[62] = locus YLR262C, strain YPT6 (second series), stronger effect = lower value
[63] = locus YLR320W, strain mms22, stronger effect = lower value
[64] = locus YLR342W, strain FKS1, stronger effect = lower value
[65] = locus YLR357W, strain rsc2, stronger effect = lower value
[66] = locus YLR370C, strain arc18, stronger effect = lower value
[67] = locus YLR384C, strain iki3, stronger effect = lower value
[68] = locus YML120C, strain ndi1, stronger effect = lower value
[69] = locus YMR058W, strain fet3, stronger effect = lower value
[70] = locus YMR125W, strain sto1, stronger effect = lower value
[71] = locus YMR129W, stronger effect = lower value
[72] = locus YMR205C, strain PFK2, stronger effect = lower value
[73] = locus YMR231W, strain pep5, stronger effect = lower value
[74] = locus YNL071W, strain lat1, stronger effect = lower value
[75] = locus YNL183C, strain NPR1, stronger effect = lower value
[76] = locus YNL209W, strain ssb2, stronger effect = lower value
[77] = locus YNL248C, strain rpa49, stronger effect = lower value
[78] = locus YNL322C, strain KRE1 (second series), stronger effect = lower value
[79] = locus YNR049C, strain mso1, stronger effect = lower value
[80] = locus YOR001W, strain rrp6, stronger effect = lower value
[81] = locus YOR070C, strain gyp1, stronger effect = lower value
[82] = locus YOR080W, strain dia2, stronger effect = lower value
[83] = locus YOR083W, strain WHI5, stronger effect = lower value
[84] = locus YOR106W, strain vam3, stronger effect = lower value
[85] = locus YOR231W, strain MKK1, stronger effect = lower value
[86] = locus YOR265W, strain rbl2, stronger effect = lower value
[87] = locus YOR270C, strain vph1, stronger effect = lower value
[88] = locus YOR290C, strain snf2, stronger effect = lower value
[89] = locus YPL051W, strain arl3, stronger effect = lower value
[90] = locus YPL078C, strain atp4, stronger effect = lower value
[91] = locus YPL106C, strain sse1, stronger effect = lower value
[92] = locus YPL240C, strain hsp82, stronger effect = lower value
[93] = locus YPL256C, strain CLN2, stronger effect = lower value

Measured: normalized growth

Nc1cc(C(Cl)=C(Cl)Cl)c(S(N)(=O)=O)cc1S(N)(=O)=O
inactive: [1] 0.98 | [2] 1 | [3] 1.02 | [4] 1.01 | [5] 0.992 | [6] 0.999 | [7] 1.02 | [8] 1.04 | [9] 1.01 | [10] 0.976 | [11] 0.978 | [12] 1.04 | [13] 1.01 | [14] 1.01 | [15] 1.01 | [16] 1.01 | [17] 1.02 | [18] 1.05 | [19] 0.998 | [20] 0.957 | locus YDR195W, strain ref2 0.998 | [21] 1.01 | [22] 1.01 | [23] 1.01 | [24] 0.978 | [25] 1.05 | [26] 1 | [27] 1 | [28] 1.02 | [29] 1 | [30] 1.01 | [31] 1.07 | [32] 1.02 | [33] 1.02 | [34] 1.04 | [35] 1 | [36] 1.04 | [37] 1.01 | [38] 1.03 | [39] 1.02 | [40] 0.977 | [41] 0.967 | [42] 1.02 | [43] 1.02 | [44] 0.997 | [45] 1.01 | [46] 1 | [47] 1.02 | [48] 0.999 | [49] 0.995 | [50] 1.06 | [51] 0.95 | [52] 1.02 | [53] 1.01 | [54] 0.992 | [55] 1.04 | [56] 1.02 | [57] 1.01 | [58] 1.02 | [59] 1 | [60] 0.981 | [61] 0.991 | [62] 1.06 | [63] 0.993 | [64] 1.04 | [65] 1.04 | [66] 1 | [67] 1.01 | [68] 1.03 | [69] 1.02 | [70] 0.972 | [71] 0.998 | [72] 1.03 | [73] 1.01 | [74] 0.991 | [75] 0.962 | [76] 0.994 | [77] 0.995 | [78] 1.01 | [79] 1 | [80] 1.02 | [81] 1 | [82] 1.02 | [83] 1.01 | [84] 1.04 | [85] 0.986 | [86] 1.01 | [87] 1.05 | [88] 0.964 | [89] 1.04 | [90] 1.06 | [91] 0.997 | [92] 1 | [93] 0.964

Cc1ncc([N+](=O)[O-])n1CC(C)O (stereo not drawn)
inactive: [1] 0.954 | [2] 0.956 | [3] 0.975 | [4] 0.974 | [5] 0.982 | [6] 0.995 | [7] 0.976 | [8] 0.992 | [9] 0.995 | [10] 0.968 | [11] 0.975 | [12] 0.924 | [13] 0.975 | [14] 0.986 | [15] 0.976 | [16] 0.978 | [17] 0.95 | [18] 0.966 | [19] 0.983 | [20] 0.972 | locus YDR195W, strain ref2 0.989 | [21] 0.982 | [22] 0.957 | [23] 0.982 | [24] 0.922 | [25] 0.977 | [26] 0.983 | [27] 0.964 | [28] 0.988 | [29] 0.983 | [30] 0.978 | [31] 0.994 | [32] 0.969 | [33] 0.981 | [34] 0.966 | [35] 0.985 | [36] 0.995 | [37] 0.981 | [38] 0.948 | [39] 0.987 | [40] 0.976 | [41] 0.979 | [42] 0.99 | [43] 0.961 | [44] 0.984 | [45] 0.991 | [46] 0.982 | [47] 0.966 | [48] 0.979 | [49] 0.966 | [50] 0.996 | [51] 0.883 | [52] 1 | [53] 0.984 | [54] 0.983 | [55] 0.988 | [56] 0.988 | [57] 0.982 | [58] 0.994 | [59] 1.01 | [60] 0.958 | [61] 0.974 | [62] 0.981 | [63] 0.96 | [64] 0.987 | [65] 0.959 | [66] 0.992 | [67] 0.998 | [68] 0.967 | [69] 0.971 | [70] 0.945 | [71] 0.965 | [72] 0.979 | [73] 0.972 | [74] 0.979 | [75] 0.891 | [76] 0.987 | [77] 0.946 | [78] 0.974 | [79] 0.978 | [80] 0.994 | [81] 0.985 | [82] 0.981 | [83] 0.997 | [84] 0.978 | [85] 0.991 | [86] 0.99 | [87] 0.97 | [88] 0.939 | [89] 1 | [90] 0.997 | [91] 0.931 | [92] 0.98 | [93] 0.965
